From PubChem BioAssay (Tox21) come the findings set out here.

Records with an inconclusive call do not appear. More than one record can exist for a structure, and the calls need not agree. The source made the active and inactive calls. The call rests on the fitted dose curve.

The target of assay [1] is Acetylcholinesterase (Homo sapiens) (UniProt P22303). Kind of assay: Acetylcholinesterase (AChE) small molecule antagonists: colormetric cell-based qHTS assay (AID 1347395). Further: nearly all actives have a fitted effect of over 30% in size. Further: potency means the concentration at half of the fitted maximal effect. The method, boiled down:
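SH-SY5Y cells; cpd 30 min 37 C; + DTNB/acetylthiocholine, 90 min 37 C; colorimetric thiocholine read; qHTS.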
On the technique in general: qHTS replaces the single test concentration by a dilution series.

Assay [2] shares this target. The experiment in a line: Acetylcholinesterase (AChE) small molecule antagonists: enzyme-based qHTS assay (AID 1347397). Further: nearly all actives have a fitted effect of over 55% in size. As to conditions: Potency: AChE enzyme activity inhibition; outcome: AChE enzyme activity inhibition. In short, it runs like this:
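rhAChE 50 mU/mL (dispensed) + cpd or DMSO, 30 min RT; add DTNB/acetylthiocholine cocktail, 10 min RT; colorimetric thiocholine readout. qHTS, 1536-well format.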

The target is the same in assay [3]. The experiment in a line: Acetylcholinesterase (AChE) small molecule antagonists: fluorescence cell-based qHTS assay (AID 1347398). Further: nearly all actives have a fitted effect of over 50% in size. The conditions noted are these: Potency: AChE activity; outcome: AChE activity. In short, it runs like this:
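Read-out is Thiolite Green fluorescence at Ex/Em = 490/520 nm, formed by reaction with thiocholine released when cellular AChE in SH-SY5Y cells hydrolyzes acetylthiocholine. Compounds were preincubated 30 min at 37 C before substrate.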

Assay [4] shares this target. The experiment in a line: Acetylcholinesterase (AChE) small molecule antagonists: enzyme-based qHTS assay with human liver microsomes (AID 1347399). Further: nearly all actives have a fitted effect of over 60% in size. The conditions noted are these: Potency: qHTS inhibition; outcome: qHTS inhibition. In short, it runs like this: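 Recombinant human AChE (50 mU/mL in the enzyme mix) and human liver microsomes (0.25 mg/mL final) were preincubated with compound and NADPH (0.25 mg/mL final) for 30 min at 37 C. Acetylthiocholine/DTNB was then added; thiocholine was read colorimetrically after 10 min at room temperature.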
On the % scale 0 is the no-effect control and ±100 the full control effect.

Acetylcholinesterase (Homo sapiens), sequence (P22303 whole entry, looked up): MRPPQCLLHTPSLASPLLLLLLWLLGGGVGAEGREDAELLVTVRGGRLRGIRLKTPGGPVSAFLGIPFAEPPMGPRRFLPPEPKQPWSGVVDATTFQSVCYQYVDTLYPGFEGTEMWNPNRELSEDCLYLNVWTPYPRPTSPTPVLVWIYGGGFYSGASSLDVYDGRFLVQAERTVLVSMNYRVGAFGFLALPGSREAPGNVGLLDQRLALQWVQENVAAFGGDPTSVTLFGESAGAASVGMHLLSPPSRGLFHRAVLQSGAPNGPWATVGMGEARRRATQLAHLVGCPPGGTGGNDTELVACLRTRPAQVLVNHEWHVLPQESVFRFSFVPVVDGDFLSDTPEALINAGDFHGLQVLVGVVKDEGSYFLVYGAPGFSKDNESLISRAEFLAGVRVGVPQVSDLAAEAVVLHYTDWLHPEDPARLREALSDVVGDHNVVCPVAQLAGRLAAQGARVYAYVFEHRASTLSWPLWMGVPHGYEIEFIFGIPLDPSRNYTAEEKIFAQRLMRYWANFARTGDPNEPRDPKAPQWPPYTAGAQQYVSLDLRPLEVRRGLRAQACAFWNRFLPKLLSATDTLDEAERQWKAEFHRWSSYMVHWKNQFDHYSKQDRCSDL

Consider `O=C(NCCc1c[nH]c2ccccc12)c1cccnc1`, for which the Potency result in assay [1], in assay [2], in assay [3] and in assay [4] was “inactive” each time.

For `OCC1CC=CCC1` (stereo not given), the Potency entry in assay [1], in assay [2], in assay [3] and in assay [4] was “inactive” throughout.

`O=C(O)CN(CCCN(CC(=O)O)CC(=O)O)CC(=O)O`: in assay [1], the activity, negative = inhibition was 0.786% [at 23.6 µM] (inactive). In addition, the activity change, negative = inhibition in assay [2] is 4.89% [at 23.6 µM] (inactive); in assay [3] it was 3.08% [at 23.8 µM] (inactive); in assay [4] it was 1.21% [at 23.6 µM] (inactive).

In the case of `O=C(O)CCC(=O)OC[C@@H](NC(=O)C(Cl)Cl)[C@H](O)c1ccc([N+](=O)[O-])cc1`, the Potency result in assay [1], in assay [2], in assay [3] and in assay [4] was “inactive” each time.

Turning to `CC1(C)S[C@@H]2[C@H](NC(=O)Cc3ccccc3)C(=O)N2[C@H]1C(=O)O` (tested in a mixture with another compound), the Potency entry in assay [1], in assay [2], in assay [3] and in assay [4] was “inactive” throughout.

With `Cc1ccc(C)c(C)c1`, the Potency result in assay [1], in assay [2], in assay [3] and in assay [4] was “inactive” throughout.

As to `CCc1ccccc1O`, the Potency result in assay [1], in assay [2], in assay [3] and in assay [4] was “inactive” in each case.

With `COC(=O)[C@H]1[C@H]2C[C@@H]3c4[nH]c5cc(OC)ccc5c4CCN3C[C@H]2C[C@@H](OC(=O)c2cc(OC)c(OC)c(OC)c2)[C@@H]1OC`, the Potency result in assay [1], in assay [2], in assay [3] and in assay [4] was “inactive” each time.

`CCCCOCCOCCOC(C)=O`: the Potency result in assay [1], in assay [2], in assay [3] and in assay [4] was “inactive” each time.

`CC[Si](OC(C)=O)(OC(C)=O)OC(C)=O`: the Potency entry in assay [1], in assay [2], in assay [3] and in assay [4] was “inactive” throughout.

Regarding `CC[C@H](NC(C)C)[C@H](O)c1ccc(O)c2[nH]c(=O)ccc12`, the Potency result in assay [1], in assay [2], in assay [3] and in assay [4] was “inactive” throughout.

For the compound `Cc1cc(C)cc(OCC2CNC(=O)O2)c1` (stereo not given), the Potency entry in assay [1], in assay [2], in assay [3] and in assay [4] was “inactive” throughout.

Regarding `CCSC(=O)N(CC(C)C)CC(C)C`, the Potency result in assay [1], in assay [2], in assay [3] and in assay [4] was “inactive” each time.

`CCOC(=O)CC(=O)OCC`: the Potency result in assay [1], in assay [2], in assay [3] and in assay [4] was “inactive” throughout.

For the compound `Clc1nc2ccccc2s1`, the Potency result in assay [1], in assay [2], in assay [3] and in assay [4] was “inactive” throughout.

Regarding `O=C(O)Cc1ccc(-c2ccccc2)cc1`, the Potency result in assay [1], in assay [2], in assay [3] and in assay [4] was “inactive” each time.

On to `CC(CC(C)(C)C)CC(C)(C)CC(C)(C)C` (stereo not given), for which the Potency result in assay [1], in assay [2], in assay [3] and in assay [4] was “inactive” in each case.

Regarding `CC(C)=CC(=O)C=C(C)C`, the Potency entry in assay [1], in assay [2], in assay [3] and in assay [4] was “inactive” each time.

For `CCCCCCCCC1CO1` (stereo not given), the Potency result in assay [1], in assay [2], in assay [3] and in assay [4] was “inactive” in each case.

On to `NS(=O)(=O)c1ccc(NC(=O)CCC(=O)O)cc1`, for which the Potency entry in assay [1], in assay [2], in assay [3] and in assay [4] was “inactive” each time.

`O=C(Nc1ncc([N+](=O)[O-])s1)c1cccs1`: the Potency entry in assay [1], in assay [2], in assay [3] and in assay [4] was “inactive” each time.

As to `CCCCC/C=C\C/C=C\CCCCCCCC(=O)OC`, the Potency entry in assay [1], in assay [2], in assay [3] and in assay [4] was “inactive” in each case.

As to `O=C1OC(O)C(C(Cl)Cl)=C1Cl` (stereo not given), the Potency result in assay [1], in assay [2], in assay [3] and in assay [4] was “inactive” each time.

As for `CCOC(=O)[C@H](C)O`, the Potency result in assay [1], in assay [2], in assay [3] and in assay [4] was “inactive” in each case.

Take `O=C(c1ccccc1)c1ccc(O)c(O)c1O`: the Potency result in assay [1], in assay [2], in assay [3] and in assay [4] was “inactive” in each case.

Consider `CCCCCCCCS(=O)C(C)Cc1ccc2c(c1)OCO2` (stereo not given), for which the Potency result in assay [1], in assay [2], in assay [3] and in assay [4] was “inactive” each time.

As for `COc1ccc(C(=O)c2ccc(C)cc2)c(O)c1`, the Potency entry in assay [1], in assay [2], in assay [3] and in assay [4] was “inactive” throughout.

In the case of `Cn1c(=O)c2[nH]cnc2n(C)c1=O`, the Potency entry in assay [1], in assay [2], in assay [3] and in assay [4] was “inactive” throughout.

Turning to `CCC1(c2ccccc2)C(=O)NCNC1=O`, the Potency entry in assay [1], in assay [2], in assay [3] and in assay [4] was “inactive” each time.

Take `CCOC(=O)N1CCC(n2c(=O)[nH]c3cc(Cl)ccc32)CC1`: the Potency entry in assay [1], in assay [2], in assay [3] and in assay [4] was “inactive” throughout.

Turning to `CCCC(=O)OCCC(C)CCC=C(C)C` (stereo not given), the Potency entry in assay [1], in assay [2], in assay [3] and in assay [4] was “inactive” in each case.

Regarding `CCCCCC=O`, the Potency entry in assay [1], in assay [2], in assay [3] and in assay [4] was “inactive” throughout.

`Clc1cc(Cl)c(Cl)c(Cl)c1Cl`: the Potency entry in assay [1], in assay [2], in assay [3] and in assay [4] was “inactive” each time.

Turning to `CN1CCN(c2c(F)cc3c(=O)c(C(=O)O)cn(CCF)c3c2F)CC1`, the Potency result in assay [1], in assay [2], in assay [3] and in assay [4] was “inactive” throughout.

For the compound `Cc1c(C)c2c(c(C)c1O)CCC(C)(COc1ccc(CC3SC(=O)NC3=O)cc1)O2` (stereo not given), the Potency result in assay [1], in assay [2], in assay [3] and in assay [4] was “inactive” each time.

Regarding `CC(=O)Nc1cccc(O)c1`, the Potency entry in assay [1], in assay [2], in assay [3] and in assay [4] was “inactive” each time.

Regarding `OCCc1ccccc1`, the Potency result in assay [1], in assay [2], in assay [3] and in assay [4] was “inactive” in each case.

In the case of `C[Si](C)O[Si](C)(C)O[Si](C)(C)O[Si](C)C`, the Potency entry in assay [1], in assay [2], in assay [3] and in assay [4] was “inactive” each time.

With `CN(c1nccc(=O)[nH]1)C1CCN(c2nc3ccccc3n2Cc2ccc(F)cc2)CC1`, the Potency entry in assay [1], in assay [2], in assay [3] and in assay [4] was “inactive” in each case.

Regarding `Cc1ccc([N+](=O)[O-])c(N)c1`, the Potency entry in assay [1], in assay [2], in assay [3] and in assay [4] was “inactive” each time.

In the case of `O=C1c2ccccc2C(=O)c2cc(S(=O)(=O)O)ccc21`, the Potency result in assay [1], in assay [2], in assay [3] and in assay [4] was “inactive” each time.

`O=C(O)c1c(Cl)ccc(Cl)c1Cl`: the Potency entry in assay [1], in assay [2], in assay [3] and in assay [4] was “inactive” each time.

Consider `OCc1c2ccccc2cc2ccccc12`, for which the Potency result in assay [1], in assay [2], in assay [3] and in assay [4] was “inactive” throughout.

As to `CCCCCOC(C)=O`, in assay [1], the Potency was 32.1 µM (active) and inactive. For the same compound, the Potency entry in assay [2], in assay [3] and in assay [4] was “inactive” throughout.

As for `CCCCCC[C@@H](O)C/C=C\CCCCCCCC(=O)OCC(O)CO` (stereo not given in full), the Potency result in assay [1], in assay [2], in assay [3] and in assay [4] was “inactive” each time.

As for `CCOc1cc([N+](=O)[O-])c(OCC)cc1N1CCOCC1`, the Potency entry in assay [1], in assay [2], in assay [3] and in assay [4] was “inactive” in each case.

Take `C[Si](C)(C)O[Si](O)(O)O`: the Potency entry in assay [1], in assay [2], in assay [3] and in assay [4] was “inactive” each time.

For the compound `COc1ccc(C)cc1[N+](=O)[O-]`, the Potency entry in assay [1], in assay [2], in assay [3] and in assay [4] was “inactive” in each case.

With `C=C(C)C(=O)OC(C)C`, the Potency result in assay [1], in assay [2], in assay [3] and in assay [4] was “inactive” throughout.

Regarding `O=C(Nc1ccc(C(=O)O)c(O)c1)c1ccccc1`, the Potency entry in assay [1], in assay [2], in assay [3] and in assay [4] was “inactive” throughout.

In the case of `CCCOc1ccc2nc(NC(=O)OC)[nH]c2c1`, the Potency entry in assay [1], in assay [2], in assay [3] and in assay [4] was “inactive” throughout.

On to `C#CC(C)N(C)C(=O)Nc1ccc(Cl)cc1` (stereo not given), for which the Potency entry in assay [1], in assay [2], in assay [3] and in assay [4] was “inactive” in each case.

In the case of `CC1=CCC(C(C)C)=CC1`, the Potency result in assay [1], in assay [2], in assay [3] and in assay [4] was “inactive” throughout.

With `C[Si](O[Si](C)(C)C)O[Si](C)(C)C`, the Potency entry in assay [1], in assay [2], in assay [3] and in assay [4] was “inactive” in each case.

`OCC1CC2CC1C1CCC(CO)C21` (stereo not given): the Potency result in assay [1], in assay [2], in assay [3] and in assay [4] was “inactive” throughout.

Consider `Cc1cc(=O)[nH]c(=S)[nH]1`, for which the Potency result in assay [1], in assay [2], in assay [3] and in assay [4] was “inactive” in each case.

On to `Cc1ccc(S(=O)(=O)NC(=O)NN2CC3CCCC3C2)cc1` (stereo not given), for which the Potency result in assay [1], in assay [2], in assay [3] and in assay [4] was “inactive” each time.

On to `CC(C)C(=O)Nc1ccc([N+](=O)[O-])c(C(F)(F)F)c1`, for which the Potency result in assay [1], in assay [2], in assay [3] and in assay [4] was “inactive” in each case.

Regarding `Nc1ccc(O)c([N+](=O)[O-])c1`, the Potency result in assay [1], in assay [2], in assay [3] and in assay [4] was “inactive” in each case.

On to `Nc1ccc2cc3ccccc3cc2c1`, for which the Potency result in assay [1], in assay [2], in assay [3] and in assay [4] was “inactive” each time.
